Measured values from article PMC6212790, “How bacterial xenogeneic silencer rok distinguishes foreign from self DNA in its resident genome”.
Whole data set: some 33,000 sequences, median “e-score” near -0.038, cut for the highest 2% near 0.33. The sample holds the highest values, similar sequences and a random draw of the others, so the mix is not that of the screen.

Target: T1, GST-Rok-C97-191 (Bacillus subtilis subsp. subtilis str. …, UniProt O34857 97-191)
T1 sequence: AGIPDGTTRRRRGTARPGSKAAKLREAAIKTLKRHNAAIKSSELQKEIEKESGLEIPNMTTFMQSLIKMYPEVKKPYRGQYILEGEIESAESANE
Experiment: protein binding microarray; Rok is a gene silencer of Bacillus subtilis; high values mean tight binding
Settings: protein: recombinant; tags: GST (pTH5325, pDEST15-Magic modified); dsDNA, one strand shown
Method in brief: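 Every oligonucleotide joins a 25-mer constant primer to a 35-mer variable part drawn from a de Bruijn sequence of order 10, so each non-palindromic 8-mer appears at least 32 times and each palindromic 8-mer 16 times. The preference for every 8-mer is reported as a unitless, rank-based enrichment score (E-score). This score spans 0.5 for the most favored 8-mer to −0.5 for the most disfavored.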

Sequence	binding signal
GAACTATA	0.29 E-score
AATTTACC	0.345 E-score
AAATTTTA	0.374 E-score
ACATCCTG	-0.137 E-score
GACTCATA	-0.063 E-score
CAAAATAG	0.333 E-score
AATAAAAT	0.33 E-score
AGCAGTCA	0.0635 E-score
CATATCTC	0.0436 E-score
CTTTGCGC	-0.101 E-score
TACCCATA	0.234 E-score
AATGATCA	0.156 E-score
GATTTCTA	0.357 E-score
CGACGACC	-0.148 E-score
GCAACATA	0.217 E-score
TACTACGA	0.291 E-score
CAAAGTAG	0.194 E-score
CCTGTATA	0.157 E-score
AAGTAAGG	0.0741 E-score
GACAAATA	0.111 E-score
ACTATTAT	0.364 E-score
GTCTACCA	0.15 E-score
CAGCAGGA	-0.178 E-score
AAAAAACA	0.19 E-score
GAATAAAC	0.0598 E-score

Sequence	binding signal
AATGTACC	0.373 E-score
GTGTACTA	0.16 E-score
TAATTCTA	0.331 E-score
AGAAACTC	0.0994 E-score
TACACATA	0.203 E-score
CATAAAGC	-0.119 E-score
AGCTTCTG	-0.0648 E-score
GTATTTGA	0.0326 E-score
CCCACCTA	-0.0708 E-score
CATCTATA	0.201 E-score
CGTTTACC	-0.0458 E-score
TATAACGA	0.336 E-score
CTAAGATA	0.213 E-score
ACTAAAAT	0.397 E-score
CGTACTAC	0.305 E-score
GAGAAATA	0.345 E-score
AGATACCG	0.171 E-score
TATAGACA	0.00807 E-score
CGCGCTAA	0.329 E-score
ATTTCGCG	0.158 E-score
AAAGTAGC	0.261 E-score
AAGAGAGA	-0.188 E-score
CTTTGCTC	-0.124 E-score
ATGCTCCG	-0.113 E-score
GTTATGCA	0.256 E-score

Sequence	binding signal
ACACTAGA	0.179 E-score
AAAATATG	0.271 E-score
CTAAACTC	0.0554 E-score
AATAGTTC	0.343 E-score
GATAGCAA	0.137 E-score
AAATAGAA	0.36 E-score
GCCGGACA	0.0879 E-score
GAATAGCC	-0.126 E-score
AATACTAC	0.383 E-score
AATATAGG	0.0639 E-score
GAACAGTA	0.179 E-score
ACGCTAAG	0.0377 E-score
AACTAATC	0.129 E-score
ATGATAGC	0.15 E-score
AAGGACTG	-0.0637 E-score
ATTAGTAG	0.319 E-score
ACAACTAC	0.348 E-score
CAAACGCC	-0.166 E-score
GCTCGTCA	-0.151 E-score
CTTATATA	0.321 E-score
TGACTCCA	-0.0987 E-score
CTACTTAA	0.387 E-score
GATAAAGC	-0.0584 E-score
ACGGTTAT	0.165 E-score
GATCAATA	0.0798 E-score

Sequence	binding signal
AAAGGGTT	-0.0515 E-score
GTAATTGA	0.0917 E-score
AATCTATG	0.135 E-score
GCAAACCA	-0.0828 E-score
AGAAACTG	0.0822 E-score
AATTATAC	0.348 E-score
TCCCTCGA	-0.0813 E-score
AGTATCGA	0.174 E-score
AAACTACC	0.473 E-score
GCATACTA	0.241 E-score
AATATCTA	0.343 E-score
AAAATACT	0.371 E-score
AAATAGGT	0.314 E-score
ACTATACA	0.302 E-score
CTACCTAC	0.376 E-score
CTAGATCA	0.199 E-score
GATGCATA	0.176 E-score
GTGTAGAA	0.293 E-score
AAATACGA	0.0254 E-score
GATTATAC	0.238 E-score
ATGTCCAC	-0.0386 E-score
AATCTATC	0.421 E-score
CAAACTTA	0.101 E-score
CGAAACAA	0.0284 E-score
AAATTAAA	0.205 E-score

Sequence	binding signal
ATATAGTG	0.253 E-score
AGAGTTTC	-0.0267 E-score
GAGCTTGA	-0.0815 E-score
CAGGTCTC	-0.144 E-score
GTATATCA	0.216 E-score
GATAGAGC	-0.0336 E-score
CTAGTACA	0.265 E-score
CTGGTATA	0.205 E-score
GCTATACA	0.176 E-score
GTGACCGA	0.048 E-score
AATTAGTG	0.28 E-score
CGAATCAA	-0.196 E-score
ACGGACCA	-0.109 E-score
AGGAACCA	0.128 E-score
GATATACA	0.175 E-score
GGATGAAC	0.0137 E-score
GTACCAAC	0.0505 E-score
AGGTATAC	0.19 E-score
TCCACTCA	-0.127 E-score
AAGTTTAA	-0.0234 E-score
ATGCAAGC	-0.0317 E-score
ATCAACCA	-0.0125 E-score
ACGTATAA	0.268 E-score
GATATCTA	0.349 E-score
GAAAGCTC	-0.157 E-score

Sequence	binding signal
TACTAGGA	0.115 E-score
CTGGTCAA	0.00605 E-score
CAGTTATG	0.0833 E-score
AATAGAAT	0.318 E-score
ATATAGAG	0.165 E-score
AACATATT	0.24 E-score
TAGTTATA	0.39 E-score
AATAGTAG	0.475 E-score
GTGCTAGA	0.197 E-score
CATTTCTA	0.306 E-score
TTCCTCAA	0.041 E-score
GAATTCTA	0.363 E-score
ATAATAAG	0.331 E-score
CTAGTTTC	0.422 E-score
ACCAACAT	0.157 E-score
ACTAGATG	0.317 E-score
CTAGTTTA	0.378 E-score
GTATATAA	0.285 E-score
CTACATAG	0.152 E-score
GCTTCACA	-0.0519 E-score
GACCGGGA	-0.0628 E-score
ATTTTCCG	0.329 E-score
AGATAGAA	0.308 E-score
CACTGCTA	0.0112 E-score
CCGTCGAA	0.0267 E-score

Sequence	binding signal
GATTACCA	0.14 E-score
GATATCAA	0.158 E-score
GGTCGACA	-0.101 E-score
ATGTAAAG	0.164 E-score
ATACTACG	0.273 E-score
ACAAACTG	0.0787 E-score
AGAGAAGG	-0.195 E-score
CATATCTA	0.34 E-score
GTTATATA	0.31 E-score
ATGAACTC	-0.191 E-score
CCTAAATA	0.155 E-score
GACTATTA	0.165 E-score
AATACAAA	0.313 E-score
AGTTAAAC	0.0755 E-score
CACTATAA	0.155 E-score
CTGCAACA	0.0545 E-score
ATGTAGTG	0.163 E-score
TACTTGCA	0.167 E-score
ACGAACTA	0.311 E-score
TAAATGTA	0.399 E-score
CACTTGTA	0.238 E-score
ATCTACCC	0.22 E-score
